“And” between values parts separate entries of the source, which are not always exact repeats. Equal values may be shown once. About 3,000 (1%) of roughly 290,000 compounds were called active. For the sample, actives were picked, then their nearest neighbours and some compounds at random. Values without a mark were called inactive. No stated cut-off is given here; in the data, active means inhibition mostly above about 36% (no sharp cut-off); inactive means mostly below about 34%.
assay: NOD1 signaling inhibitors, primary screen, cell-based, luminescence, uHTS (AID 1578); conditions: NOD1-driven NF-kB luciferase reporter cells, at 4 µM, active compounds read high;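 further: HEK-293T reporter cells stimulated with the NOD1 agonist gamma-tri-DAP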

Structure (SMILES) | inhibition
CC(Sc1nc(-c2ccccc2)cc(C(F)(F)F)n1)C(=O)N1CCC(C(N)=O)CC1 (stereo not drawn) | 62.8% (active)
C/C(=N\NC(=O)c1nnn(-c2nonc2N)c1CSc1ccccc1)c1cccnc1 | -4.5%
CCCCOCCCNC(=O)C1c2ccccc2Oc2ccccc21 | -0.9%
CCC(CC)=N/N=C/c1c(O)n(CC)c2cc(C3=NNC(=O)CC3)ccc12 | 60.5% (active)
Cc1cccc2nc(CSc3ncccc3C(=O)O)cn12 | -32.8%
O=C1C(N2CCOCC2)=C(n2nnc3ccccc32)C(=O)c2ccccc21 | 101% (active)
CC(C)/C=C/CN1CCN(CCCc2ccccc2)C(CCO)C1 (stereo not drawn) | 45.1%
c1cncc(-c2nnc(C3CCCCC3)o2)c1 | 11.8%
O=c1c2[nH]c3ccc(F)cc3c2ncn1CCC1=CCCCC1 | -0.7%
Cc1onc(-c2c(Cl)cccc2Cl)c1C(=O)N/N=C(\N)COc1ccc(Cl)cc1 | 71.9% (active)
O=C(c1cc(-c2ccccc2Cl)nc2ccc(Br)cc12)N1CCN(c2ccccn2)CC1 | -7.5%
Cc1cccc(NS(=O)(=O)c2cccc(C(=O)Nc3cccc(C(=O)O)c3)c2)c1 | -23.8%
C=CCN=c1scc(-c2ccc3c(c2)NC(=O)CO3)n1/N=C(\C)c1ccccn1 | 50.6% (active)
CCCCCN1C2=NCCN2c2ccccc21 | -41.3%
CCc1c(C)nc(Nc2nc(C)c3ccc(OC)cc3n2)[nH]c1=O | -7.1%
Cn1c(=O)n(/N=C/c2ccccc2)c2ccccc21 | -23.6%
O=C(NNS(=O)(=O)c1ccc([N+](=O)[O-])cc1)C(=O)Nc1cccc(C(=O)O)c1 | -14.5%
CCN(CC)C(=O)Oc1ccc2ccccc2c1Cl | -86.7%
Nc1cc(N)nc(SCC(=O)Nc2ccccc2)n1 | 17.4%
CC(=O)Nc1ccc(C(=O)N/C(=C/c2ccccc2)C(=O)Nc2cccc(C(=O)O)c2)cc1 | -27.4%
COCCn1c(C)cc(C(=O)COC(=O)c2ccc[nH]c2=O)c1C | 50.7%
O=C(CCc1ccccc1Cl)Nc1cccc(S(=O)(=O)N2CCCC2)c1 | -16.3%
COc1ccc(-c2nnc(SCC(=O)N(Cc3ccccc3)C(C)(C)C)o2)cc1OC | 58.8% (active)
Cc1ccc(S(=O)(=O)CCSc2n[nH]c(=O)n2-c2ccccc2)cc1 | -6.8%
Oc1ccc(-c2cn3ccccc3n2)cc1O | 1.7%

Structure (SMILES) | inhibition
COc1ccc(-c2cc(C(F)(F)F)nc(-n3cncn3)n2)cc1 | 18.2%
Cn1nc(C(=O)NC2CCCN(Cc3ccccc3F)C2)c2ccccc2c1=O (stereo not drawn) | -20.9%
CN(CCc1ccccn1)C1CCCN(S(=O)(=O)c2ccccc2)C1 (stereo not drawn) | -25.2%
Brc1ccc(OCc2cn3ccccc3n2)cc1 | -41.6%
O=[N+]([O-])c1ccc(-c2c(O)c3ccccc3c3nc4ccccc4nc23)cc1 | 87.7% (active)
C=CCN=C1NN=C(c2cc(C)n(CCOC)c2C)CS1 | 88.5% (active)
Cc1ccc(-n2c(SCC(=O)Nc3ncc(Cl)cc3Cl)nc3ccccc32)cc1 | 59.3%
Cc1cc(C)n2nc(C(=O)N3CCN(c4ccc([N+](=O)[O-])cc4)CC3)nc2n1 | -21.8%
CCc1ccc(C(=O)/C=C/Nc2ccc(S(=O)(=O)Nc3cnc4ccccc4n3)cc2)cc1 | 4%
CCOc1ccc(C(=O)C(CN2CCOCC2)c2ccccc2)cc1 (stereo not drawn) | -28.1%
COc1ccc(C(=O)Nn2c(SCC(=O)c3ccccc3)nc3ccccc3c2=O)cc1 | 43.6%
Cc1cc2oc(=O)cc(C)c2cc1NC(=O)CCC(=O)O | -10.8%
CCCCN(Cc1ccccc1)S(=O)(=O)c1c(N)n(C)c(=O)n(C)c1=O | -10.5%
O=C(Nc1cccc(Cl)c1)Nc1nnc(-c2ccncc2)s1 | 95.7% (active)
Cn1cnc([N+](=O)[O-])c1Sc1nnc(-c2cccnc2)n1C | -5.6%
NC(=O)N/N=C/c1c(O)ccc2oc3c(c12)CCCC3 | -15.5%
CCc1cc(-c2[nH]ncc2-c2ccc3c(c2)OCO3)c(O)cc1O | 97.7% (active)
COC(=O)c1ccc2nc(-c3cccc(N)c3)cn2c1 | 40.5%
CCCc1nn2c(N)c(/C=C3\C=Nc4ccccc43)c(=O)nc2s1 | -56% and -14.1%
CN(Cc1ccccc1)C(=O)c1ccccc1NC(=O)c1ccccc1 | -20.6%
CC1CCc2nc(NC(=O)C3CC3)sc2C1 (stereo not drawn) | -43.5%
CCC(=O)c1c[nH]c(C(=O)N2CCOCC2)c1 | -10.3%
Cc1cccn2c(=O)c3cc(S(=O)(=O)c4ccc(Br)cc4)c(=N)n(C4CCCC4)c3nc12 | -42.6%
O=C1CCc2cc(S(=O)(=O)N3CCC(C(=O)NCc4ccccn4)CC3)ccc2N1 | -15.8%
CCOC(=O)c1cnc2ccc(C)cc2c1Nc1ccc(N2CCOCC2)cc1 | -17.2%

Structure (SMILES) | inhibition
CCC(c1nnnn1C(C)C)N1CCN(C2CCCC2)CC1 (stereo not drawn) | -14%
O=c1cc(C(F)(F)F)[nH]c2c(OC(F)(F)F)cccc12 | 15.5%
Cc1ccccc1-n1c(SCc2csc(Nc3ccccc3)n2)nnc1-c1cccnc1 | -18.5%
Cc1ccc(S(=O)(=O)c2nc(S(=O)(=O)c3ccccc3)sc2N2CCN(CCO)CC2)cc1 | 18%
O=C(C#Cc1cccc([N+](=O)[O-])c1)c1ccccc1 | 55.8%
CCc1cccc2c(C(=O)COC(=O)c3ccccc3)c[nH]c12 | -19.8%
CCOC(=O)c1ccc(NC(=O)Cn2cnc3cc(C)c(C)cc32)cc1 | 33% (active)
CC1CCC(NC(=O)COc2ccccc2C(N)=O)CC1 (stereo not drawn) | -22%
CC(C)(C)c1ccc(C(=O)N2CCCN(c3ccc([N+](=O)[O-])cn3)CC2)cc1 | -3.4%
COc1ccc(/C=C2\SC(=S)NC2=O)cc1OS(=O)(=O)c1ccc(NC(C)=O)cc1 | 2.1%
CCN(CC)C(=O)CSC(Nc1ccc(F)cc1)=C(C#N)C#N | 4.2%
O=C(Nc1ccc(Br)cc1)c1cc(-c2ccc3c(c2)OCO3)on1 | -33.8%
O=C(CN1CCc2ccccc2C1)NCC(=O)Nc1ccc(F)cc1 | -25.2%
CC(NC(=O)Cn1ncc(Cl)c(Cl)c1=O)C12CC3CC(CC(C3)C1)C2 (stereo not drawn) | 87% (active)
CC(C)(C)c1ccc(C(=O)OC/C(O)=C(\C#N)c2nc3ccccc3s2)cc1 | 92% (active)
CCOc1ccc(CC2NCCc3cc(OCC)c(OCC)cc32)cc1OCC (stereo not drawn) | -27.9%
Cc1nc(NCc2ccco2)c2c3c(sc2n1)CCC3 | -54.6%
O=C(O)CSc1cc(NS(=O)(=O)c2ccc(Br)cc2)c2ccccc2c1O | 5.8%
COc1ccc(CCNC(=O)CSc2nc3c(c(=O)n(C)c(=O)n3C)n2C)cc1OC | -28.4%
COc1cccc(/C=C2\Sc3ccc(C(=O)NCc4cccnc4)cc3N(C)C2=O)c1 | 44.2%
Cc1nnc(NC(=O)c2nc(S(=O)(=O)Cc3ccccc3C)ncc2Cl)s1 | 41.7%
Cn1c(N/N=C/c2cccs2)nc2c1c(=O)n(Cc1ccccc1)c(=O)n2C | -22.5%
S=c1nc(NCCc2ccccc2Cl)c2ccccc2[nH]1 | -4%
CCOc1cccc(C(=O)Nc2ccc(S(=O)(=O)Nc3cc(C)on3)cc2)c1 | -2%
COc1ccc(CCNC(=S)NC(=O)c2cccc(Cl)c2)cc1OC | -2.1%

Structure (SMILES) | inhibition
CCN1/C(=C/C(C)=O)Sc2ccc(OC)cc21 | 53% (active)
CCOCCc1nnc(NC(=O)C(C)Oc2ccccc2)s1 (stereo not drawn) | -60.4%
C=CCOc1ccc(Br)cc1/C=C1/SC(=Nc2ccc(C(=O)O)cc2)NC1=O | 40.4% (active)
O=C(NC(=S)Nc1cccc2cccnc12)c1ccccc1 | -2.9%
CCOC(=O)[C@@H]1[C@H]2COc3cc(OC)ccc3[C@@H]2N2C(=O)N(c3ccc(Br)cc3)C(=O)[C@@]12C | -23.3%
CCc1nn2c(N)c(/C=C3\C=Nc4ccccc43)c(=O)nc2s1 | -37.5% and 2.9%
Cc1ccc(C(=O)CC(=O)c2ccccc2)cc1 | -42.7%
O=[N+]([O-])c1cc(C(F)(F)F)ccc1Sc1ccccn1 | -1.5%
CCCCc1nn2c(N)c(/C=C3\C=Nc4ccccc43)c(=O)nc2s1 | 79.1% (active)
O=C(NC1CCCC1)C(c1ccc(F)cc1)N(C(=O)c1csnn1)c1ccccc1 (stereo not drawn) | -27.7%
Cc1ccc(-n2c(SCC(=O)Nc3ccc(C(=O)O)cc3)nnc2-c2ccncc2)cc1 | -9.4%
COC(=O)Nc1ccc(S(=O)(=O)NC2CCS(=O)(=O)C2)cc1 (stereo not drawn) | -9.9%
CCN(Cc1ccccc1)S(=O)(=O)c1ccc(OC)cc1 | 14.2%
O=C(CCC(=O)NC1CCCCCC1)Nc1nnc(C(F)(F)F)s1 | -18.1%
CC1CCN(C(=O)COc2cccc3c2CCN(Cc2ccccc2)C3=O)CC1 | -16%
O=C(CSc1nc2ccccc2o1)Nc1nc2ccccc2s1 | 25.3%
COCCN1CCn2c(nc3cc(NC(=O)c4cccs4)ccc32)C1 | -28.2%
C/C(=N\NC(=O)c1ccc2ccccc2c1)c1cccs1 | -67.5%
O=C(Nc1ccccc1)C12CC3CC(C1)CC(n1cnc([N+](=O)[O-])n1)(C3)C2 | 1.9%
CCOC(=O)c1c(CN2CCOCC2)n(-c2ccccc2)c2cc(Br)c(O)cc12 | 67% (active)
c1coc(CNc2nc(-c3ccncc3)cs2)c1 | -35.7%
CN(C)c1ccc(Nc2nc(N)c3ccccc3n2)cc1 | 73.8% (active)
COCCNC(=O)C(C)N1c2cccc3cccc(c23)S1(=O)=O (stereo not drawn) | -37.7%

Source: PubChem BioAssay AID1578 (Sanford-Burnham Center for Chemical Genomics, 2009)
